# Measurements published in PubChem BioAssay.
# Several values for one entry are separate records, joined by “and”; a condition that tells them apart may be missing. Identical values can stand only once. Results filed as inconclusive are left out. Activity calls are given as the source filed them. Rule as the data show it, unless noted: active = nuclear beta-catenin stimulation mostly above about 4.2% (no sharp cut-off); inactive = mostly below about 10%.
# How the values were obtained:
# [1] = Wnt pathway potentiators raising nuclear beta-catenin – imaging, WNT3A-conditioned medium, mouse C2C12, NPC library, primary screen (AID 1117326); details: stronger effect = higher value
# [2] = glutamate transport activators, MN-1 cells, MN-1 cell line (AID 1612); details: MN-1 motor neuron cells, stronger effect = higher value;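 also: tested at 1 µM final; 0% = mean of DMSO vehicle wells on each plate; positive means more glutamate uptake than control and negative means less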
# [3] = GFP-Q80 aggregate reduction, neuronal-like cells, cell-based, NGF-treated PC12, GFPQ80 (AID 1614); details: PC12 NGF-treated GFP-polyQ80 inclusion reduction;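 also: lower means fewer inclusions and 0 means no inclusions at all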
# [4] = 75Q-TubH aggregate inhibition, S. cerevisiae, yeast (AID 1616); details: S. cerevisiae 75Q-TubH polyglutamine aggregation suppression; stronger effect = higher value
# [5] = compounds altering circadian rhythm period length – cell-based, LOPAC library, luminescence reporter (AID 2774; call rule not given here;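 also: values are relative to mean of DMSO wells on each plate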); details: circadian reporter cells, at 7 µM, actives lie on both sides
# [6] = compounds altering viability of human ES cells (AID 493140; call rule not given here;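 also: cells exposed to compounds for four days before counting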); details: human embryonic stem cell survival screen; stronger effect = higher value
# [7] = P. berghei load reduction in hepatocytes – cell-based, HepG2, luciferase luminescence, HepG2 viability, primary screen (AID 624349; in the data active = parasite load remaining mostly below about 12%, no sharp cut-off; inactive = mostly above about 10%;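 also: 100% = mean of DMSO negative control wells on the same plate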); details: P. berghei liver stage in HepG2, luciferase luminescence, concentration not given here; parasite load remaining: stronger effect = lower value; viability: measured here: HepG2 viability without parasites
# [8] = tested on: Hepatitis C virus NS3 helicase; assay: blockers of NS3h binding to ssDNA – biochemical, fluorescence polarization, LOPAC1280 library, primary screen (AID 687035; in the data active = inhibition above about 37%); details: Purified HCV NS3 helicase, Cy5-dT15 ssDNA binding fluorescence polarization; stronger effect = higher value; concentration not given here
# [9] = compounds altering Cy5-DNA-NS3h complex signal – biochemical, LOPAC1280, artefact control for HCV NS3 helicase inhibitor project (AID 687037; call rule not given here); details: Cy5-DNA-NS3h complex fluorescence interference counterscreen
# [10] = rescue of PC12 cells from polyQ htt toxicity – LDH release (AID 1610); details: PC12 mutant huntingtin toxicity, final LDH at 4 uM, stronger effect = lower value
smiles,measurement,setting,value
CC(C)NC[C@@H](O)COc1cccc2ccccc12,nuclear beta-catenin stimulation,[1]; at 10 µM,-0.4% (inactive)
same,nuclear beta-catenin stimulation,"[1]; stimulation, at 2 µM",1.7%
CN(C)C(=O)Nc1ccc(Cl)c(Cl)c1,nuclear beta-catenin stimulation,[1]; at 10 µM,3.6% (inactive)
same,nuclear beta-catenin stimulation,"[1]; stimulation, at 2 µM",0.5%
CC(=O)O[C@]1(C(C)=O)CC[C@H]2[C@@H]3C=C(Cl)C4=CC(=O)CC[C@]4(C)[C@H]3CC[C@@]21C,nuclear beta-catenin stimulation,[1]; at 10 µM,1.1% (inactive)
same,nuclear beta-catenin stimulation,"[1]; stimulation, at 2 µM",-0.3%
CC(=O)Oc1cccc2c1C(=O)c1c(OC(C)=O)cc(C(=O)O)cc1C2=O,nuclear beta-catenin stimulation,[1]; at 10 µM,3.2% (inactive)
same,nuclear beta-catenin stimulation,"[1]; stimulation, at 2 µM",3.4%
Cc1nc2n(c(=O)c1CCN1CCC(c3noc4cc(F)ccc34)CC1)CCC[C@H]2O,nuclear beta-catenin stimulation,[1]; at 10 µM,0% (inactive)
same,nuclear beta-catenin stimulation,"[1]; stimulation, at 2 µM",-0.1%
CCCCC(=O)O[C@]1(C(=O)CO)[C@@H](C)C[C@H]2[C@@H]3CCC4=CC(=O)C=C[C@]4(C)[C@@]3(F)[C@@H](O)C[C@@]21C,nuclear beta-catenin stimulation,[1]; at 10 µM,2.9% (inactive)
same,nuclear beta-catenin stimulation,"[1]; stimulation, at 2 µM",5.5%
C[C@@H]1C[C@H]2[C@@H]3CCC4=CC(=O)C=C[C@]4(C)[C@@]3(F)[C@@H](O)C[C@]2(C)[C@@]1(O)C(=O)COP(=O)(O)O,nuclear beta-catenin stimulation,[1]; at 10 µM,1.2% (inactive)
same,nuclear beta-catenin stimulation,"[1]; stimulation, at 2 µM",0.8%
C#CCN[C@@H]1CCc2ccccc21,nuclear beta-catenin stimulation,[1]; at 10 µM,0.9% (inactive)
same,nuclear beta-catenin stimulation,"[1]; stimulation, at 2 µM",1.4%
Cc1nc(-c2ccc(OCC(C)C)c(C#N)c2)sc1C(=O)O,nuclear beta-catenin stimulation,[1]; at 10 µM,1.3% (inactive)
same,nuclear beta-catenin stimulation,"[1]; stimulation, at 2 µM",0.4%
O=C(O)CSCC(=O)NC1CCSC1=O (centres undefined),nuclear beta-catenin stimulation,[1]; at 10 µM,-0.4% (inactive)
same,nuclear beta-catenin stimulation,"[1]; stimulation, at 2 µM",1.1%
O=C(O)[C@@H](O)[C@H](O)[C@H](O)[C@@H](O)C(=O)O,nuclear beta-catenin stimulation,[1]; at 10 µM,-1.3% (inactive)
same,nuclear beta-catenin stimulation,"[1]; stimulation, at 2 µM",-0.3%
CC(=O)Oc1c(C)c(C)c2c(c1C)CC[C@@](C)(CCC[C@H](C)CCC[C@H](C)CCCC(C)C)O2,nuclear beta-catenin stimulation,[1]; at 10 µM,1.7% (inactive)
same,nuclear beta-catenin stimulation,"[1]; stimulation, at 2 µM",2%
C/C=C1\[C@H]2C=C(C)C[C@]1(N)c1ccc(=O)[nH]c1C2,nuclear beta-catenin stimulation,[1]; at 10 µM,-0.8% (inactive)
same,nuclear beta-catenin stimulation,"[1]; stimulation, at 2 µM",-0.8%
C[N+]1(C)[C@@H]2CC(OC(=O)[C@H](CO)c3ccccc3)C[C@H]1[C@@H]1O[C@@H]12 (some centres undefined),nuclear beta-catenin stimulation,[1]; at 10 µM,1.5% (inactive)
same,nuclear beta-catenin stimulation,"[1]; stimulation, at 2 µM",0.9%
O=C(O)/C=C(\CC(=O)O)C(=O)O,nuclear beta-catenin stimulation,[1]; at 10 µM,-0.9% (inactive)
same,nuclear beta-catenin stimulation,"[1]; stimulation, at 2 µM",-0.6%
Oc1cccc2[nH]ccc12,nuclear beta-catenin stimulation,[1]; at 10 µM,1.5% (inactive)
same,nuclear beta-catenin stimulation,"[1]; stimulation, at 2 µM",-1.2%
CCC(C)n1ncn(-c2ccc(N3CCN(c4ccc(OC[C@H]5CO[C@](Cn6cncn6)(c6ccc(Cl)cc6Cl)O5)cc4)CC3)cc2)c1=O (some centres undefined),nuclear beta-catenin stimulation,[1]; at 10 µM,36.2% (inactive)
same,nuclear beta-catenin stimulation,"[1]; stimulation, at 2 µM",34.3%
Cc1c(C(=O)O)c(O)cc2c1C(=O)c1c(O)c([C@@H]3O[C@H](CO)[C@@H](O)[C@H](O)[C@H]3O)c(O)c(O)c1C2=O,nuclear beta-catenin stimulation,[1]; at 10 µM,0% (inactive)
same,nuclear beta-catenin stimulation,"[1]; stimulation, at 2 µM",0.8%
C[n+]1c2cc(N)ccc2cc2ccc(N)cc21 (tested in a mixture with another compound),nuclear beta-catenin stimulation,[1]; at 10 µM,123% (active)
same,nuclear beta-catenin stimulation,"[1]; stimulation, at 2 µM",8%
COc1cc(OC)cc(OC)c1,nuclear beta-catenin stimulation,[1]; at 10 µM,1.2% (inactive)
same,nuclear beta-catenin stimulation,"[1]; stimulation, at 2 µM",-0.8%
Cc1c[nH]c2ccccc12,nuclear beta-catenin stimulation,[1]; at 10 µM,2% (inactive)
same,nuclear beta-catenin stimulation,"[1]; stimulation, at 2 µM",0.3%
CN1CCN(c2cc3c(cc2F)c(=O)c(C(=O)O)cn3-c2ccc(F)cc2)CC1,nuclear beta-catenin stimulation,[1]; at 10 µM,0.8% (inactive)
same,nuclear beta-catenin stimulation,"[1]; stimulation, at 2 µM",0.3%
CC(=O)OCC(=O)[C@@]1(O)[C@H](OC(C)=O)C[C@H]2[C@@H]3CCC4=CC(=O)C=C[C@]4(C)[C@@]3(F)[C@@H](O)C[C@@]21C,nuclear beta-catenin stimulation,[1]; at 10 µM,0.9% (inactive)
same,nuclear beta-catenin stimulation,"[1]; stimulation, at 2 µM",1.1%
C=C[C@@]1(C)CC(=O)[C@]2(O)[C@@]3(C)[C@@H](O)CCC(C)(C)[C@@H]3[C@H](O)[C@H](OC(C)=O)[C@@]2(C)O1,nuclear beta-catenin stimulation,[1]; at 10 µM,1.1% (inactive)
same,nuclear beta-catenin stimulation,"[1]; stimulation, at 2 µM",0.6%
COC(=O)[C@@H](N)CS,nuclear beta-catenin stimulation,[1]; at 10 µM,-1.4% (inactive)
same,nuclear beta-catenin stimulation,"[1]; stimulation, at 2 µM",2.3%
CO[C@H]1C=CO[C@@]2(C)Oc3c(C)c(O)c4c(O)c(c(/C=N/N5CCN(C)CC5)c(O)c4c3C2=O)NC(=O)/C(C)=C\C=C[C@H](C)[C@H](O)[C@@H](C)[C@@H](O)[C@@H](C)[C@H](OC(C)=O)[C@@H]1C,nuclear beta-catenin stimulation,[1]; at 10 µM,0.6% (inactive)
same,nuclear beta-catenin stimulation,"[1]; stimulation, at 2 µM",1.2%
O=C1O[C@H](CO)[C@@H](O)[C@H](O)[C@H]1O,nuclear beta-catenin stimulation,[1]; at 10 µM,-1.1% (inactive)
same,nuclear beta-catenin stimulation,"[1]; stimulation, at 2 µM",1%
CC(=O)OCC(=O)[C@H]1CC[C@H]2[C@@H]3CCC4=CC(=O)CC[C@]4(C)[C@H]3CC[C@]12C,nuclear beta-catenin stimulation,[1]; at 10 µM,-1.4% (inactive)
same,nuclear beta-catenin stimulation,"[1]; stimulation, at 2 µM",-0.5%
CC(=O)Nc1cccc(O)c1,nuclear beta-catenin stimulation,[1]; at 10 µM,-0.7% (inactive)
same,nuclear beta-catenin stimulation,"[1]; stimulation, at 2 µM",2.5%
Cc1cccc(C(=O)O)c1O,nuclear beta-catenin stimulation,[1]; at 10 µM,0% (inactive)
same,nuclear beta-catenin stimulation,"[1]; stimulation, at 2 µM",0.4%
CCCCCCCCCCCCCCCCC(C(=O)O)C(O)(CC(=O)O)C(=O)O (centres undefined),nuclear beta-catenin stimulation,[1]; at 10 µM,-0.9% (inactive)
same,nuclear beta-catenin stimulation,"[1]; stimulation, at 2 µM",-0.6%
Oc1cc(O)c2c(c1)O[C@H](c1ccc(O)c(O)c1)[C@H](O)C2,nuclear beta-catenin stimulation,[1]; at 10 µM,-1.4% (inactive)
same,nuclear beta-catenin stimulation,"[1]; stimulation, at 2 µM",1.2%
COCCCOc1cc(C[C@@H](C[C@H](N)[C@@H](O)C[C@H](C(=O)NCC(C)(C)C(N)=O)C(C)C)C(C)C)ccc1OC,nuclear beta-catenin stimulation,[1]; at 10 µM,-0.6% (inactive)
same,nuclear beta-catenin stimulation,"[1]; stimulation, at 2 µM",2.2%
NC(CS)C(=O)O (centres undefined),nuclear beta-catenin stimulation,[1]; at 10 µM,-0.1% (inactive)
same,nuclear beta-catenin stimulation,"[1]; stimulation, at 2 µM",0.4%
Cc1ccc2c(Cl)cc(Cl)c(O)c2n1,nuclear beta-catenin stimulation,[1]; at 10 µM,0.6% (inactive)
same,nuclear beta-catenin stimulation,"[1]; stimulation, at 2 µM",-1%
C[C@@H]1CC[C@@]2(OC1)O[C@H]1C[C@H]3[C@@H]4CC[C@H]5C[C@@H](O)CC[C@]5(C)[C@H]4CC(=O)[C@]3(C)[C@H]1[C@@H]2C,nuclear beta-catenin stimulation,[1]; at 10 µM,6.5% (inactive)
same,nuclear beta-catenin stimulation,"[1]; stimulation, at 2 µM",4.8%
C[C@@H]1CN(c2c(F)c(F)c3c(=O)c(C(=O)O)cn(C4CC4)c3c2F)C[C@H](C)N1,nuclear beta-catenin stimulation,[1]; at 10 µM,-0.9% (inactive)
same,nuclear beta-catenin stimulation,"[1]; stimulation, at 2 µM",1.1%
CN(C)CCOC(=O)COc1ccc(Cl)cc1,glutamate uptake change,[2],-7.05%
same,inclusion score,[3],2
same,aggregation suppression score,[4],1.56
same,period change,[5],-0.09 h (inactive)
same,survival,[6],8.75 (inactive)
same,parasite load remaining,[7],72.9% (inactive) and 143% (inactive)
same,viability,[7],96.7% and 93.9%
same,inhibition,[8],0% (inactive)
same,fluorescence ratio (interference),[9],1 (inactive)
same,nuclear beta-catenin stimulation,[1]; at 10 µM,-0.6% (inactive)
same,nuclear beta-catenin stimulation,"[1]; stimulation, at 2 µM",1%
CCN(CC)CCNc1ccc(CO)c2sc3ccccc3c(=O)c12,normalised LDH release,[10],0.8
same,glutamate uptake change,[2],14.7%
same,aggregation suppression score,[4],0.977
same,survival,[6],1.33 (inactive)
same,nuclear beta-catenin stimulation,[1]; at 10 µM,63.7% (active)
same,nuclear beta-catenin stimulation,"[1]; stimulation, at 2 µM",1.8%
Nc1c(Br)cc(Br)cc1CNC1CCC(O)CC1 (centres undefined),normalised LDH release,[10],0.856
same,glutamate uptake change,[2],5.04%
same,inclusion score,[3],2
same,aggregation suppression score,[4],1.15
same,survival,[6],4.58 (inactive)
same,nuclear beta-catenin stimulation,[1]; at 10 µM,1.6% (inactive)
same,nuclear beta-catenin stimulation,"[1]; stimulation, at 2 µM",0.3%
C[N+]1(CCCCC[N+]2(C)CCCC2)CCCC1,glutamate uptake change,[2],1.85%
same,inclusion score,[3],2
same,aggregation suppression score,[4],1.31
same,period change,[5],0.04 h (inactive)
same,survival,[6],22.2 (inactive)
same,parasite load remaining,[7],24.8% (inactive) and 111% (inactive) and 94.9% (inactive)
same,viability,[7],48.6% and 96% and 89.3%
same,inhibition,[8],4% (inactive)
same,fluorescence ratio (interference),[9],1 (inactive)
same,nuclear beta-catenin stimulation,[1]; at 10 µM,-1.8% (inactive)
same,nuclear beta-catenin stimulation,"[1]; stimulation, at 2 µM",0.5%
CN(C)c1ccc(C(=C2C=CC(=[N+](C)C)C=C2)c2ccc(N(C)C)cc2)cc1,normalised LDH release,[10],0.824
same,glutamate uptake change,[2],-15.7%
same,aggregation suppression score,[4],-1.97
same,parasite load remaining,[7],-0.57% (inactive) and -0.18% (inactive)
same,viability,[7],16.5% and 0%
same,nuclear beta-catenin stimulation,[1]; at 10 µM,1% (inactive)
same,nuclear beta-catenin stimulation,"[1]; stimulation, at 2 µM",28.6%
O=c1cc(CO)occ1O,glutamate uptake change,[2],5.22%
same,inclusion score,[3],2
same,aggregation suppression score,[4],1.36
same,nuclear beta-catenin stimulation,[1]; at 10 µM,2.6% (inactive)
same,nuclear beta-catenin stimulation,"[1]; stimulation, at 2 µM",0.4%
CCCCCCCCCCCCCCCCCCOCC(O)CO (centres undefined),glutamate uptake change,[2],11.1%
same,inclusion score,[3],2
same,aggregation suppression score,[4],0.825
same,nuclear beta-catenin stimulation,[1]; at 10 µM,3.8% (inactive)
same,nuclear beta-catenin stimulation,"[1]; stimulation, at 2 µM",2.8%
CC(NCCC(c1ccccc1)c1ccccc1)c1ccccc1 (centres undefined),normalised LDH release,[10],1.14
same,glutamate uptake change,[2],-8.71%
same,aggregation suppression score,[4],1.16
same,survival,[6],3.08 (inactive)
same,parasite load remaining,[7],-2.42% (inactive) and 196% (inactive) and 56% (inactive)
same,viability,[7],7.6% and 63.1% and 81.9%
same,nuclear beta-catenin stimulation,[1]; at 10 µM,27.6% (inactive)
same,nuclear beta-catenin stimulation,"[1]; stimulation, at 2 µM",-0.2%
